# Source: PubChem
# HDAC3 inh – inhibitors of human histone deacetylase 3. O15379. recombinant HDAC3, fluorogenic peptide/trypsin coupled, fluorescence. inhibition, % at 8.3 µM. hit rate 0.15% among 320,000. AID 2718; in the data active = inhibition above about 26%, passing the limit was not always enough
# pCIP destab – p/CIP protein destabilization; Q05BA5; F442A p/CIP-EGFP cells, EGFP fluorescence, 16 h; decrease of EGFP signal, % at 10 µM; hit rate 0.01% among 290,000; AID 1984;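 active = EGFP signal decrease of at least 30% at 10 µM or well 3 SD below plate mean, unless failing retest; inactive = the rest, including hits failing retest or dose response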
# SUMO Mot1 rescue – inhibitors of SUMOylation pathway: yeast Mot1-301 growth rescue. S. cerevisiae Mot1-301 growth rescue, ATP luminescence, 38.5C; percent above DMSO median, 100 means doubled. growth rescue, % at 18.8 µM. hit rate 1% among 320,000;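 active = every valid replicate shows activation above 250% relative to neutral control wells; inactive = the rest, any valid replicate at or below 250%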;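 also: OY570 slx delta 5 strain wells were the positive control but not used for scaling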
# PHOSPHO1 inh – inhibitors of human PHOSPHO1 phosphatase. Q8TCT1. recombinant PHOSPHO1, absorbance phosphatase assay. inhibition, % at 13.3 µM. hit rate 1.1% among 290,000; in the data active = inhibition above about 60%
# Target sequence (Q8TCT1 whole entry, looked up): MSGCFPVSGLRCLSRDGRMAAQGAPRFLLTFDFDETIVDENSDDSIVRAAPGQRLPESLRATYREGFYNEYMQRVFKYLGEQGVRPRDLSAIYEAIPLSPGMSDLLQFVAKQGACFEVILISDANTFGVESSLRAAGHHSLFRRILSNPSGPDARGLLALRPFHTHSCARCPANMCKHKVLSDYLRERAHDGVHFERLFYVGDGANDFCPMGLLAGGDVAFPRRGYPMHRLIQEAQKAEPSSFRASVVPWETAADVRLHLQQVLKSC
# JMJD2C inh – inhibitors of human GASC-1 (JMJD2C) demethylase; Q9H3R0; GST-JMJD2C(1-420) H3K9me3 demethylation, DELFIA europium; inhibition, % at 2.35 µM; hit rate 0.069% among 330,000;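 active = more than half of a compound's replicate wells show inhibition beyond 50%, single wells judged on their own value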;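 also: signal counts dimethyl H3K9 product captured on neutravidin plate; 0% = median of DMSO wells and 100% = 0.3 times that DMSO median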
# PvdQ inh – blocks Pseudomonas aeruginosa PvdQ acylase activity; inhibition, % at 10 µM; purified PvdQ acylase, fluorescence plate reader; hit rate 0.063% among 340,000; in the data active = inhibition above about 30%, passing the limit was not always enough;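 also: 0% = vehicle neutral wells and 100% = reference inhibitor wells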
# Active calls of the source: *; ? = inconclusive; · = not tested or not shown; + = active, no number. The list is not random: actives were taken first. Their share in the collection is about 2.2%.
SMILES,HDAC3 inh,pCIP destab,SUMO Mot1 rescue,PHOSPHO1 inh,JMJD2C inh,PvdQ inh
S=c1[nH]nc(Cc2sc(-c3ccccc3)nc2-c2ccccc2)o1,11,-3,-4,90*,-1,-5
O=C(Cc1ccc(Br)cc1)N(Cc1ccccc1)c1ccccn1,-1,-8,1,63*,-1,-7
CSc1ncccc1C(=O)OC(C)C(=O)Nc1cccc(S(=O)(=O)N2CCOCC2)c1 (centres undefined),1,·,21,·,-7,-11
Cc1ccnc(NS(=O)(=O)c2ccc(NC(=O)c3ccc(Cl)cc3[N+](=O)[O-])cc2)n1,9,-3,4,44,12,13
Cc1cc(Br)ccc1NC(=O)CN(C)C(=O)c1cc(S(=O)(=O)N(C)C)ccc1N1CCCC1,-4,-11,-18,-26,4,-7
COc1ccc(C2C(C(=O)c3ccc(C)o3)=C(O)C(=O)N2c2cc(C)on2)cc1OC (centres undefined),0,3,-9,60*,-2,-7
O=C(c1cc(-c2ccc(Cl)cc2Cl)on1)N1CCCC1,1,-2,-1,47,3,-9
CN(C)S(=O)(=O)NCC1CCCN(Cc2ccc(-c3ccccc3)cc2)C1 (centres undefined),-3,-1,0,30,-9,-14
CCOC(=O)C1=C(CSc2nc(-c3ccncc3)ccc2C#N)OC(N)=C(C#N)C1c1cccnc1 (centres undefined),-1,-21,-1,61*,-7,2
CC(C)c1cccc(C(C)C)c1NC(=O)CCN1C(=O)NC2(CCCC2)C1=O,-3,·,51,·,1,5
CCC(=O)Nc1cc(C(C)(C)C)ccc1C(C)=O,-5,0,2,-11,-2,-16
CC1CCCN(c2ccc(C(=O)Nc3cccnc3)cc2[N+](=O)[O-])C1 (centres undefined),5,4,36,-3,2,-10
Cn1nc(-c2ccccn2)nc2c(=O)n(C)c(=O)nc1-2,·,31,-28,35,54*,10
CCOC(=O)/C(O)=C(\C#N)c1nc2ccccc2[nH]1,2,9,-14,-4,14,-10
CC(C)CNC(=O)c1cccc(NC(=O)c2ccc(Cl)c([N+](=O)[O-])c2)c1,2,-11,-30,-16,3,-20
COc1ccc(CP(=O)(c2ccccc2)c2ccccc2)cc1,5,-9,5,-3,1,8
C=CCNc1sc(C(=O)c2ccc(C)cc2)c(N)c1C#N,11,-4,-7,96*,-1,12
CC(C)CNC(=S)N(CCCO)Cc1cc2cc3c(cc2[nH]c1=O)OCO3,2,-12,3,-3,-18,-6
Clc1ccccc1-c1nnc2sc(CCc3ccccc3)nn12,-1,-3,-21,63*,9,-9
N#CC(c1ccc(Cl)cc1)c1cccc(Cl)n1 (centres undefined),2,-1,16,57,-10,117*
O=C(Nc1ncc([N+](=O)[O-])s1)c1cccc([N+](=O)[O-])c1,14,-14,-29,44,·,39*
CC(C)(C)OC(=O)NCCCC[C@H](NC(=O)c1[nH]cnc1C(=O)Nc1ccccc1)C(=O)OC(C)(C)C,37*,-8,-11,30,-4,-4
Cc1cc(=O)[nH]c(N=N/C(=N/Nc2ccccc2C)c2ccccc2)n1,-2,0,·,92*,8,-9
CCCn1c(=O)c2ccccc2n2c(SCC(=O)c3cc(C)n(CC4CCCO4)c3C)nnc12 (centres undefined),·,-2,·,66*,·,·
COc1ccccc1/C=c1\sc2nc(-c3ccccc3OC)nn2c1=O,3,1,-9,87*,-1,19
SMILES,HDAC3 inh,pCIP destab,SUMO Mot1 rescue,PHOSPHO1 inh,JMJD2C inh,PvdQ inh
Clc1cccc(-c2nnc3sc(-c4ccc5c(c4)OCO5)nn23)c1,·,0,·,75*,·,·
O=C1c2cccc3c([N+](=O)[O-])ccc(c23)C(=O)N1c1nccs1,2,-104,242,97*,-5,-12
Cc1ccc(N2CSC3=C(C#N)C(c4cccs4)CC(=O)N3C2)cc1 (centres undefined),10,-9,12,57,-7,3
CNc1nc(-c2c(C)n(C)c3ccc(OC)cc23)cs1,3,-7,-3,38,-28,8
Brc1ccccc1-c1nnc2sc(-c3ccc4c(c3)OCCO4)nn12,2,7,-30,0,8,-18
CCC(c1nnc(SCC(=O)NCCc2ccc(Cl)cc2Cl)o1)N(C)C (centres undefined),16,-10,-4,67*,-2,-3
COc1ccc(OC)c(Nc2nc(-c3sc(NC(=O)CC(C)C)nc3C)cs2)c1,-4,8,-4,65*,12,-11
CCn1c(-c2cc(Cl)ccc2OC)n[nH]c1=S,-1,-5,37,89*,-19,-10
CCN(CC(=O)Nc1c(F)cccc1F)C(=O)C1CC(=O)N(CCc2ccccc2)C1 (centres undefined),4,·,9,·,18,-7
Cn1c(=O)c2ncn(C)c2n(C)c1=O,·,·,·,·,·,12
O=C(CNC(=O)c1ccccc1F)Nc1ccccc1C(F)(F)F,-4,4,-1,69*,14,3
COc1cc(C#N)c(NC(=O)CN2CCN(CCO)CC2)cc1OC,-2,-3,27,24,51,0
Cc1ccc2c(c1)nnn2C1CCN(CC(=O)NNC(=O)c2ccco2)CC1,0,-14,-15,35,5,-15
CC(=O)c1cccc(NS(=O)(=O)c2ccc(-c3cc(C)no3)s2)c1,4,-8,18,22,13,-7
Cc1nc2ccccc2c(=O)n1/N=C/c1c(O)ccc2ccccc12,1,6,-10,19,1,0
C=CCn1c(=O)/c(=C/c2ccc(C)o2)s/c1=C(/C#N)C(=O)c1ccccc1,11,-50,88,83*,-1,?
O=C(Cn1nc(C(=O)O)c2ccccc2c1=O)Nc1cc(C(F)(F)F)ccc1-n1cncn1,-5,·,5,·,-9,-12
C/C(=N/NC(=O)CN1CCN(S(=O)(=O)c2ccc(C)cc2)CC1)c1cccc(O)c1,-1,-12,50,-12,-2,-13
COc1ccc2c(c1)CC(C1(O)C(=O)N(C)c3ccccc31)C2=O (centres undefined),11,-16,5,-8,51*,-10
Cc1c(C)c2ccc(OC(C)C(=O)NC3CC(C)(C)NC(C)(C)C3)cc2oc1=O (centres undefined),-50,-7,97,70*,-13,-19
Cc1cc(C=O)c2c(c1)C=CC1(Oc3ccccc3C(=O)N1C)O2 (centres undefined),-2,-23,-6,1,9,·
Cc1cccc(NC2CCCCC2NS(=O)(=O)c2ccccc2)c1 (centres undefined),·,2,·,22,-2,-7
CN(C)C(CNC1CC(C)(C)NC(C)(C)C1)c1cccc(F)c1 (centres undefined),5,-16,13,35,-21,-13
Cn1ncc(C(N)=O)c1NC(=S)NC(=O)c1ccc(Br)o1,-5,0,0,80*,2,-17
Cc1ccc(S(=O)(=O)N2CCN(C(=O)CSc3nnc(C)c(=O)[nH]3)CC2)cc1,-1,-10,-1,90*,-6,-5
